Screening results (PubChem BioAssay)
TDP1 cell CPT: DT40-hTDP1 cell growth loss with CPT | chicken DT40 Tdp1-/-;hTDP1 cells + 20 nM CPT, ATP luminescence, 48 h | Potency, µM (titrated, usually from 46.2 µM), without a hit: top-dose activity change, negative = growth inhibition, hits mostly inhibitors | AID 686979 | 420,000 tested, 12% active; note: potency is the fitted concentration of half-maximal effect; nearly all actives have a fitted effect of over 55% in size
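Cell growth measured by CellTiter-Glo luminescence after a minimum 48 h, 37 C compound exposure with 20 nM CPT in Tdp1-knockout DT40 cells stably expressing hTDP1, seeded 400/well; qHTS titration format.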
HT1080-NT tox: kills 2HG-producing HT-1080-NT fibrosarcoma cells. HT-1080-NT fibrosarcoma viability, CellTiter-Glo ATP luminescence, 48 h. Potency, µM (top dose mostly 46.1 µM), for the others: top-dose activity, negative = less viability, actives largely listed as cytotoxic. 360,000 tested, 1.6% active;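 note: NT is the 2HG producing partner of a matched IDH1 knockdown line; potency is the fitted concentration of half-maximal effect; 0% = DMSO-treated cells and -100% = media-only wells without cells; nearly all actives have a fitted effect of over 55% in size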
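HT-1080-NT fibrosarcoma cells (2HG-overproducing), 750 cells/well in RPMI with 5% FBS, dosed after 2 h and incubated 48 h at 37C. CellTiter-Glo luminescence normalized to DMSO and no-cell wells; concentration-response curves fitted and classed.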
IL-1B inflam inh: inhibitors of inflammasome signaling (IL-1 beta secretion); THP-1 LPS/ATP IL-1B secretion, AlphaLISA, 16 h; stronger effect = lower value; activity change, % at 57.5 µM; 360,000 tested, 4.7% active; in the data active = activity change below about -50%; inconclusive = mostly about -30% to -49%
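THP-1 cells pretreated 1 hr with compounds (up to 57.5 uM final), then stimulated with LPS (250 ng/mL final) plus ATP (1.25 mM final); secreted IL-1B measured by AlphaLISA after 16 hr, decreased signal indicating inhibition.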
TDP1 cell noCPT: qHTS for Inhibitors of human tyrosyl-DNA phosphodiesterase 1 (TDP1): qHTS in cells in absence of CPT. DT40 Tdp1-/- hTDP1 cells, no CPT, ATP luminescence, 48 h. Potency, µM (highest dose often 46.2 µM), for the others: at the highest dose activity change, negative = growth inhibition, most hits filed as inhibitors. 420,000 tested, 15% active. AID 686978, 2013; note: potency is the fitted concentration of half-maximal effect; nearly all actives have a fitted effect of over 55% in size
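A cellular qHTS used chicken DT40 cells lacking endogenous Tdp1 but carrying stably transfected human TDP1. Compounds were applied without camptothecin, and cell growth kinetics were judged by ATP-dependent luminescence after ≥48 hr.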
HT1080 IDH1KD tx: toxicity to HT-1080 IDH1 knockdown cells (counter line); 360,000 tested, 2% active; Potency, µM (titrated, usually from 46.1 µM), inactives show top-dose activity, negative = toxicity, most hits filed as cytotoxic; HT-1080 IDH1 knockdown viability, ATP luminescence, 48 h;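 note: potency is the fitted concentration of half-maximal effect; 0% = DMSO wells and -100% = cell-free medium wells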
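In this qHTS, HT-1080 cells depleted of IDH1 are exposed for 48 h at 37 °C to compound titrations. Toxicity is scored from CellTiter-Glo luminescence, with DMSO as full viability and medium alone as none.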
* hit, by the source's call; ? = inconclusive; nt = no result shown; [ ] = remark or other dose. Rows were chosen to be rich in hits. Some 19% of all compounds tested hit in one or more screens of this group. Unless noted, calls come from the whole dose curve; as a rule, active = well fitted curve in the direction sought with a large enough effect; inconclusive = small, poorly fitted or top-dose-only effect, or another doubt; inactive = no such curve, though single readings can be large; an effect the other way counts as inactive or inconclusive. Unless noted, % is set by controls: 0 for no effect and ±100 for the full control effect.

SMILES	TDP1 cell CPT	HT1080-NT tox	IL-1B inflam inh	TDP1 cell noCPT	HT1080 IDH1KD tx
O=C(Nc1ccccc1F)NC1CCCc2ccccc21 (centres undefined)	1%	0%	0	2%	6%
COc1ccc(OC)c(NC(=O)CN2C(=O)CCc3cc(S(=O)(=O)N4CCCCC4)ccc32)c1	26µM*	nt	nt	?	nt
CC(C)(C)c1ccc(OCCC(=O)OCC(=O)NCc2ccccc2)cc1	-17%	12%	7	-22%	8%
CCCC(C(=O)NC1CCCC1)N(Cc1ccc2c(c1)OCO2)C(=O)c1snc(C(N)=O)c1N (centres undefined)	?	-19%	-53*	?	-3%[9.24 µM]
CC(NS(=O)(=O)c1ccc(Cl)cc1)C(=O)OCC(=O)Nc1ccc(N(C)C)cc1 (centres undefined)	?	1%	5	-20%	2%
O=C(CN1CCN(S(=O)(=O)c2ccc(F)cc2)CC1)c1ccc(O)c(O)c1	?	-3%	14	23µM*	-3%
O=C(Nc1ccc(N2CCOCC2)cc1)c1ccc(S(=O)(=O)NCc2ccco2)cc1	19%	-12%	11	0%	-5%
O=C(N/N=C/c1ccc(O)c(O)c1)NC12CC3CC(CC(C3)C1)C2	12µM*	-4%	-82*	15µM*	?
C[C@H](CO)N1C[C@H](C)[C@H](CN(C)S(=O)(=O)c2cccs2)Oc2ncc(-c3cc4ccccc4o3)cc2C1=O	23µM*	-10%	-4	15µM*	-17%
N#Cc1c(-c2ccc(Cl)cc2)n(O)c2ccccc12	3.3µM*	10µM*	-54*	3.3µM*	15µM*
COc1ccc(OC)c(CCNC(=O)c2ccc3c(c2)c(C)c(C)n3Cc2ccccc2)c1	16µM*	nt	nt	?	nt
Cc1ccccc1C(=O)Nc1cccc(N)c1	2%	2%	-15	1%	4%
O=c1[nH]c2ccccc2nc1NCc1ccccc1	9%	-5%	-24	-17%	-15%
COc1cc(OC)c2cc(-c3ccncc3)cnc2c1	24µM*	nt	nt	27µM*	nt
CC1(C(=O)Nc2ccc3c(c2)OCO3)CCN1C(=O)CCc1ccc(Cl)cc1Cl (centres undefined)	?	-6%	-3	?	-13%
Cc1ccccc1S(=O)(=O)Cc1ccc(C(=O)N2CCN(c3ccc(F)cc3)CC2)o1	16µM*	-22%	1	?	-26%
CN(C)C(C(=O)NC1CCCCC1)c1ccc(Cl)cc1 (centres undefined)	-24%	-10%	-5	?	-4%
CCS(=O)(=O)N1CCC(C(=O)Oc2ccccc2Cl)CC1	10%	-1%	4	-1%	-8%
Fc1cccc(Cl)c1-c1nnc2ccc(C(F)(F)F)cn12	-15%	7%	-5	-10%	2%
NC(=O)C1CCN(C(=O)CCSCc2ccccc2)CC1	3%	9%	18	18%	13%
Cc1ccccc1Cn1nc(C)c(NC(=O)C2c3ccccc3Oc3ccccc32)c1C	12µM*	-1%	17	15µM*	6%
Cc1ccc(CNS(=O)(=O)c2c(C(=O)N3CCCCCC3)c(C)n(C)c2C)cc1	-10%	1%	-23	0%	13%
CC(C)NC(=O)C1(C)CCN1C(=O)C1(c2ccccc2)CCCC1 (centres undefined)	?	-3%	52	?	2%
COc1ccc(S(=O)(=O)N(C)C[C@@H]2OCCCC[C@@H](C)Oc3ccc(NC(=O)NC(C)C)cc3C(=O)N([C@H](C)CO)C[C@@H]2C)cc1	?	9%	18	-28%	5%
O=C(COC(=O)CC1CC2CCC1C2)Nc1ccc(F)cc1Cl (centres undefined)	-15%	9%	-6	?	-1%
SMILES	TDP1 cell CPT	HT1080-NT tox	IL-1B inflam inh	TDP1 cell noCPT	HT1080 IDH1KD tx
Cc1ccc(-c2cccc(C(=O)NCc3ccccc3)n2)c2ccccc12	?	?	-11	?	?
Cc1ccc(C(=O)COC(=O)c2cc(-c3cccs3)nc3ccccc23)cc1	?	nt	nt	18µM*	nt
Cc1nc(SCC(=O)NC2CCS(=O)(=O)C2)c2c3c(sc2n1)CCCC3 (centres undefined)	-12%	-13%	-15	-23%	-5%
O=C(NNC(=S)Nc1cccc(C(F)(F)F)c1)c1ccc(Cl)cc1Cl	?	?	-52*	26µM*	?
COc1ccc(Cl)cc1NC(=O)CSc1nc(Nc2ccccc2)nc(N2CCOCC2)n1	?	-19%	-15	18µM*	-22%
CC(=O)CSc1nc2cc3c(cc2cc1C#N)OCCO3	15µM*	18%	-3	?	6%
CC1(C(=O)Nc2ccc(F)c(Cl)c2)Cc2c(-c3cccc(C(F)(F)F)c3)ccnc2O1 (centres undefined)	?	?	-21	?	?
CC(=O)Nc1ccc(S(=O)(=O)NCC2CCC(C(=O)NCCc3ccc(C)cc3)CC2)cc1 (centres undefined)	-3%	nt	nt	-10%	nt
CC(C)(C)n1nnnc1C(c1ccc(F)cc1)N(Cc1ccc(F)cc1)Cc1ccco1 (centres undefined)	?	-19%	-18	?	-19%
COC(=O)c1ccccc1NC(=O)CN(C)S(=O)(=O)c1cc(C)ccc1OC	-23%	6%	-22	?	1%
C/C(N)=C(/C#N)C(=O)CSc1nc2ccccc2c(=O)n1CCCOC(C)C	?	1%	?	23µM*	16%
CCCN1CCC2(CC1)NC(C(=O)O)Cc1c2[nH]c2ccccc12 (centres undefined)	-2%	0%	2	8%	-13%
Cc1ccc(N/C(N)=N/c2nc3c(c(=O)[nH]2)CCCC3)c(C)c1	13µM*	2%	-20	12µM*	5%
NCCCCCCNS(=O)(=O)c1cccc2ccccc12	16µM*	nt	nt	14µM*	nt
Cc1ccccc1-c1cccc([C@@H]2C[C@H]3[C@H](CON3C)CN2Cc2cc(Cl)cc(Cl)c2)c1	?	4%	-19	23µM*	4%
